Source: article PMC5540273 (PLoS ONE, 2017)

What was measured:
Conditions in all cases: concentration: 1 μM, replicates: in singlicate; n = 1
[1] = test system: SRPK2
[2] = test system: SRPK3
[3] = test system: STK16
[4] = test system: STK33
[5] = test system: STK35
[6] = test system: STK36
[7] = test system: STK39
[8] = test system: SYK
[9] = test system: SgK110
[10] = test system: T1, TAK1
T1 construct: gene MAP3K7
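Also: KINOMEscan kinase panel screen.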

Row | Structure (SMILES) | %Inh [1] [%] | %Inh [2] [%] | %Inh [3] [%] | %Inh [4] [%] | %Inh [5] [%] | %Inh [6] [%] | %Inh [7] [%] | %Inh [8] [%] | %Inh [9] [%] | %Inh [10] [%]
1 | Cc1nccc(-c2c(-c3ccc(F)cc3)ncn2CCCN2CCOCC2)n1.Cl [SB-282975] | 0 | 0 | 0 | 14 | 0 | 10 | 28 | 28 | 26 | 26
2 | Cc1ccccc1-c1cc(-c2c[nH]nc2-c2ccccn2)ccn1 [GW680061] | 3 | 4 | 0 | 0 | 0 | 0 | 10 | 36 | 0 | 0
3 | Cc1ccc(-c2nc(Nc3ccncc3)c3ccccc3n2)s1 [GSK189015] | 0 | 18 | 12 | 12 | 18 | 0 | 15 | 5 | 0 | 0
4 | Cn1cncc1-c1cc2c(Nc3ccc(OCc4ccccc4)cc3)ncnc2cn1 [GW281179] | 0 | 0 | 4 | 0 | 0 | 0 | 12 | 27 | 0 | 0
5 | O=C(Nc1n[nH]c2nc(-c3cccs3)c(Br)cc12)C1CCCC1 [SB-743341] | 15 | 20 | 23 | 1 | 0 | 1 | 33 | 5 | 18 | 38
6 | Cc1ccccc1Cn1ccn2c(=O)cc(N3CCOCC3)nc12 [GSK2269905] | 0 | 0 | 0 | 0 | 0 | 0 | 12 | 23 | 0 | 0
7 | COc1ccc(Nc2nccc(N3CCC(NC(=O)C(C)c4ccc(Cl)cc4)CC3)n2)cc1 (centres unmarked) [GSK1379812] | 0 | 8 | 10 | 0 | 0 | 18 | 38 | 32 | 27 | 0
8 | CNc1nc(-c2ccc3c(N)n[nH]c3c2)cc(N2C[C@@H](C(=O)NC3CCCCC3)OC[C@H]2C)n1 [GSK2375584] | 30 | 0 | 16 | 13 | 0 | 22 | 6 | 26 | 0 | 0
9 | CCc1ccc(-c2ccc3c(c2)-c2n[nH]cc2S(=O)(=O)N3C)cc1 | 14 | 0 | 0 | 0 | 15 | 0 | 0 | 19 | 0 | 0
10 | CNC(=O)c1ccc(C)c(-n2c(C)cc(OCc3ccc(F)cc3F)c(Br)c2=O)c1 | 0 | 6 | 3 | 0 | 0 | 1 | 0 | 14 | 0 | 12
11 | Fc1ccc(-c2nn3cccc(F)c3c2-c2ccncc2)cc1 [GW475620] | 0 | 16 | 0 | 5 | 0 | 28 | 1 | 14 | 0 | 0
12 | COC(=O)c1cccc(NC(=O)NC2CCN(c3ccnc(Nc4ccc(F)cc4)n3)C2)c1 (centres unmarked) [GSK1379725] | 0 | 0 | 0 | 0 | 0 | 0 | 1 | 17 | 0 | 0
13 | COc1cccc(CNC(=O)NC2CCN(c3ccnc(Nc4ccc(F)cc4)n3)C2)c1 (centres unmarked) [GSK1379723] | 0 | 16 | 10 | 0 | 5 | 0 | 10 | 18 | 1 | 0
14 | COc1nccc(-c2c(-c3ccc(F)cc3)ncn2CCCN2CCOCC2)n1 [SB-282852] | 26 | 23 | 9 | 0 | 0 | 0 | 6 | 0 | 0 | 43
15 | CC[C@@H]1CO[C@H](C(=O)Nc2ccccc2)CN1c1cc(-c2ccc3c(N)n[nH]c3c2)nc(NC)n1 [GSK2376236] | 0 | 0 | 21 | 2 | 0 | 0 | 0 | 0 | 0 | 6
16 | Fc1ccc(-c2nc3n(c2-c2ccncc2)CCS3)cc1 [GI98581] | 0 | 0 | 0 | 1 | 0 | 7 | 0 | 28 | 0 | 0
17 | NS(=O)(=O)c1cccc(N/C=C2\C(=O)Nc3ccc(S(=O)(=O)Cc4c(Cl)cccc4Cl)cc32)c1 [GSK398099] | 0 | 0 | 19 | 0 | 0 | 0 | 0 | 0 | 0 | 0
